The values below come from article PMC5700166.

The target in the assay is T1, GST-Aq-NF-kB (Amphimedon queenslandica, UniProt A9Y5G7 2-389).
T1 sequence: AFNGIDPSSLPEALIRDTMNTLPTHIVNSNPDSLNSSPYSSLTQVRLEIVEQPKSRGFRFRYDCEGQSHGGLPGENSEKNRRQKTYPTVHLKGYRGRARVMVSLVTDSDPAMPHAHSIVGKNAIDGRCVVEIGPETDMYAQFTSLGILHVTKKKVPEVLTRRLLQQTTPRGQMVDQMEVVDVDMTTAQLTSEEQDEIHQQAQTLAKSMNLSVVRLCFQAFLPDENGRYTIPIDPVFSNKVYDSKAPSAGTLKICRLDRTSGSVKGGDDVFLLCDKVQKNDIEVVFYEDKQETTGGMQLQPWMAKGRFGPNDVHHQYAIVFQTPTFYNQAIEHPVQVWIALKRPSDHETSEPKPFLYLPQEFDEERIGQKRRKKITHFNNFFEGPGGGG
Description: protein-binding microarray (PBM); PBM: ~300 nM protein, 6 mM HEPES pH 7.8, 80 mM KCl, 0.5 mM EDTA, 0.5 mM EGTA, 6% glycerol, 35 ng/ul poly-dIdC, 1% milk, 1 h, room temperature; Ap Aiptasia and Nv Nematostella (sea anemones) / Co Capsaspora / Aq Amphimedon (sponge) / Dm Drosophila / Hu human; RHD is the Rel homology domain; high values mean tight binding. The settings on record: dsDNA, one strand shown.
The sequence “CCGATTAACATCACGGTCTTTCCTGATGTTAATCGGGTCTTGATTCGCTTGACGCTGCTG” registered a binding signal of 2.62 z-score.

“CCGATTAACATCAAGAATTTCCGTGATGTTAATCGGGTCTTGATTCGCTTGACGCTGCTG” came in with a binding signal of 1.89 z-score.

“CCGATTAACATCACGGAGAATCCTGATGTTAATCGGGTCTTGATTCGCTTGACGCTGCTG” gave a binding signal of 1.18 z-score.

On to “CCGATTAACATCACGGAACTTCCTGATGTTAATCGGGTCTTGATTCGCTTGACGCTGCTG”, for which the binding signal was determined as 2.23 z-score.

Take “CCGATTAACATCAGCAAAATTCCTGATGTTAATCGGGTCTTGATTCGCTTGACGCTGCTG”: the binding signal is 1.04 z-score.

For the sequence “CCGATTAACATCACGGATATTCCTGATGTTAATCGGGTCTTGATTCGCTTGACGCTGCTG”, the binding signal worked out at 1.34 z-score.

As for “CCGATTAACATCAGAATTGCCCATGATGTTAATCGGGTCTTGATTCGCTTGACGCTGCTG”, the binding signal was determined as 1.1 z-score.

In turn, “CCGATTAACATCAAATTTCCGGATGATGTTAATCGGGTCTTGATTCGCTTGACGCTGCTG” showed a binding signal of 1.25 z-score.

The sequence “CCGATTAACATCAGGAAATGTCCTGATGTTAATCGGGTCTTGATTCGCTTGACGCTGCTG” came in with a binding signal of 1.67 z-score.

Turning to “CCGATTAACATCAGGAAATTCTATGATGTTAATCGGGTCTTGATTCGCTTGACGCTGCTG”, the binding signal amounted to 1.08 z-score.

Take “CCGATTAACATCAGGAAATCTCCTGATGTTAATCGGGTCTTGATTCGCTTGACGCTGCTG”: the binding signal is 1.25 z-score.

For “CCGATTAACATCACGGAGATTCCTGATGTTAATCGGGTCTTGATTCGCTTGACGCTGCTG”, the binding signal was found to be 2.72 z-score.

Sequence “CCGATTAACATCAGAGAATTTCCTGATGTTAATCGGGTCTTGATTCGCTTGACGCTGCTG” came in with a binding signal of 1.55 z-score.

Sequence “CCGATTAACATCACGAAATTTCCTGATGTTAATCGGGTCTTGATTCGCTTGACGCTGCTG” displayed a binding signal of 1.65 z-score.

As to “CCGATTAACATCAGGAAACGCCCTGATGTTAATCGGGTCTTGATTCGCTTGACGCTGCTG”, the binding signal worked out at 3.05 z-score.

As to “CCGATTAACATCACGGAAGTTCCTGATGTTAATCGGGTCTTGATTCGCTTGACGCTGCTG”, the binding signal was 2.56 z-score.

For the sequence “CCGATTAACATCAGGATATGCCCTGATGTTAATCGGGTCTTGATTCGCTTGACGCTGCTG”, the binding signal stood at 1.7 z-score.

In turn, “CCGATTAACATCAAAAATATTCCTGATGTTAATCGGGTCTTGATTCGCTTGACGCTGCTG” came in with a binding signal of 1 z-score.

Consider “CCGATTAACATCACGGACTCTCCTGATGTTAATCGGGTCTTGATTCGCTTGACGCTGCTG”, for which the binding signal is 2.26 z-score.

On to “CCGATTAACATCAGGAATAGCCCTGATGTTAATCGGGTCTTGATTCGCTTGACGCTGCTG”, for which the binding signal is 1.9 z-score.

In turn, “CCGATTAACATCAGGCATTTCCATGATGTTAATCGGGTCTTGATTCGCTTGACGCTGCTG” yielded a binding signal of 1.13 z-score.

With “CCGATTAACATCAGAAACTTTCCTGATGTTAATCGGGTCTTGATTCGCTTGACGCTGCTG”, the binding signal turned out to be 2.07 z-score.

On to “CCGATTAACATCAGGACAGTCCATGATGTTAATCGGGTCTTGATTCGCTTGACGCTGCTG”, for which the binding signal was determined as 1.46 z-score.

“CCGATTAACATCAGGAAATATCCTGATGTTAATCGGGTCTTGATTCGCTTGACGCTGCTG” showed a binding signal of 1.24 z-score.

Take “CCGATTAACATCACGGAATCTCCTGATGTTAATCGGGTCTTGATTCGCTTGACGCTGCTG”: the binding signal worked out at 2.17 z-score.

In the case of “CCGATTAACATCAGGAACTGCCCTGATGTTAATCGGGTCTTGATTCGCTTGACGCTGCTG”, the binding signal came out at 2.36 z-score.

“CCGATTAACATCAGGAAGTTCCATGATGTTAATCGGGTCTTGATTCGCTTGACGCTGCTG” returned a binding signal of 1.48 z-score.

Sequence “CCGATTAACATCAAAATTTCCGTTGATGTTAATCGGGTCTTGATTCGCTTGACGCTGCTG” came in with a binding signal of 1.64 z-score.

In turn, “CCGATTAACATCAGGAATTGCCATGATGTTAATCGGGTCTTGATTCGCTTGACGCTGCTG” displayed a binding signal of 1.02 z-score.

For “CCGATTAACATCAAAAATCCGGTTGATGTTAATCGGGTCTTGATTCGCTTGACGCTGCTG”, the binding signal came out at 1.32 z-score.

“CCGATTAACATCAAAATTTCCGCTGATGTTAATCGGGTCTTGATTCGCTTGACGCTGCTG” had a binding signal of 1.48 z-score.

In turn, “CCGATTAACATCAAGAAATTCCTTGATGTTAATCGGGTCTTGATTCGCTTGACGCTGCTG” gave a binding signal of 1.02 z-score.

Consider “CCGATTAACATCACGGACATTCCTGATGTTAATCGGGTCTTGATTCGCTTGACGCTGCTG”, for which the binding signal was determined as 1.97 z-score.

Consider “CCGATTAACATCAAGGAGATTCCTGATGTTAATCGGGTCTTGATTCGCTTGACGCTGCTG”, for which the binding signal came to 1.73 z-score.

On to “CCGATTAACATCACGGAAAATTCTGATGTTAATCGGGTCTTGATTCGCTTGACGCTGCTG”, for which the binding signal is 1.15 z-score.

In turn, “CCGATTAACATCACGGATTTTCCTGATGTTAATCGGGTCTTGATTCGCTTGACGCTGCTG” displayed a binding signal of 3.35 z-score.

Consider “CCGATTAACATCAAAATTCCGGATGATGTTAATCGGGTCTTGATTCGCTTGACGCTGCTG”, for which the binding signal amounted to 1.54 z-score.

As to “CCGATTAACATCACGGCAATTCCTGATGTTAATCGGGTCTTGATTCGCTTGACGCTGCTG”, the binding signal was 1.38 z-score.

“CCGATTAACATCACGGACTGCCCTGATGTTAATCGGGTCTTGATTCGCTTGACGCTGCTG” gave a binding signal of 1.7 z-score.

“CCGATTAACATCAGAATTTCCGCTGATGTTAATCGGGTCTTGATTCGCTTGACGCTGCTG”: the binding signal was found to be 1.06 z-score.
